Experimental findings from PubChem BioAssay (EPA / NIEHS) are described below.

Read-out in assay [1]: Interferon-gamma inducible Protein 10 (IP10), CXCL10 (gene 3627)
Put plainly: BSK_hDFCGF_IP10: BioMAP Diversity Plus: hDFCGF Assay for Interferon-gamma inducible Protein 10 (IP10) Biomarker Activity (AID 2283053). Conditions: primary human foreskin fibroblasts; actives raise or lower the signal. In a few lines:
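Primary human foreskin fibroblasts exposed to chemicals for 24 h. IP-10 measured by ELISA; changes fitted bidirectionally against DMSO baseline.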

Read-out in assay [2]: Urokinase-type plasminogen activator receptor (uPAR), PLAUR (gene 5329)
Put plainly: BSK_CASM3C_uPAR: BioMAP Diversity Plus: CASM3C Assay for Urokinase-type plasminogen activator receptor (uPAR) Biomarker Activity (AID 2283054).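 Also: cell-surface uPAR protein level quantified by ELISA.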 Conditions: primary human coronary artery smooth muscle cells; actives raise or lower the signal.

Read-out in assay [3]: Vascular cell adhesion molecule 1 (VCAM1), VCAM1 (gene 7412)
Put plainly: BSK_CASM3C_VCAM1: BioMAP Diversity Plus: CASM3C Assay for Vascular cell adhesion molecule 1 (VCAM1) Biomarker Activity (AID 2283055).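 Also: VCAM-1 protein level quantified by ELISA on the cells.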 Conditions: primary human coronary artery smooth muscle cells; actives raise or lower the signal.

Read-out in assay [4]: Collagen III, COL3A1 (gene 1281)
Put plainly: BSK_hDFCGF_CollagenIII: BioMAP Diversity Plus: hDFCGF Assay for Collagen III Biomarker Activity (AID 2283056). Conditions: primary human foreskin fibroblasts; actives raise or lower the signal. The procedure, abridged: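 Cells: human foreskin fibroblasts, primary. Dosing followed by 24 h incubation, then ELISA for collagen III. Both increases and decreases scored relative to DMSO.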

Read-out in assay [5]: Epidermal growth factor receptor (EGFR), EGFR (gene 1956)
Nature of the assay: BSK_hDFCGF_EGFR: BioMAP Diversity Plus: hDFCGF Assay for Epidermal growth factor receptor (EGFR) Biomarker Activity (AID 2283057). Conditions: primary human foreskin fibroblasts; actives raise or lower the signal. In a few lines: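 Primary human foreskin fibroblasts (hDFCGF system), sampled 24 h after dosing; EGFR quantified by ELISA. Bidirectional fit relative to DMSO baseline; SRB total-protein staining in parallel cultures for cytotoxicity.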

Read-out in assay [6]: Interleukin-8 (IL8), CXCL8 (gene 3576)
Nature of the assay: BSK_hDFCGF_IL8: BioMAP Diversity Plus: hDFCGF Assay for Interleukin-8 (IL8) Biomarker Activity (AID 2283058). Conditions: primary human foreskin fibroblasts; actives raise or lower the signal. The procedure, abridged:
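IL-8 levels from compound-treated primary human fibroblasts were read by ELISA at 24 h, with DMSO serving as baseline for bidirectional fitting.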

Assay [7] in a line: BSK_hDFCGF_Proliferation: Cell Proliferation Assessment in the BioMAP Diversity Plus: hDFCGF Assay (AID 2283059).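 Also: curves fitted for both rise and fall of signal versus DMSO baseline.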 Conditions: primary human foreskin fibroblasts. In a few lines: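 Primary human foreskin fibroblasts, sub-confluent; […]; 10% TCA fix, 0.1% SRB stain, A560 total protein. Gain/loss fitted bidirectionally vs DMSO control.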
Read-out in assay [8]: Macrophage colony-stimulating factor (MCSF), CSF1 (gene 1435)
Nature of the assay: BSK_hDFCGF_MCSF: BioMAP Diversity Plus: hDFCGF Assay for Macrophage colony-stimulating factor (MCSF) Biomarker Activity (AID 2283060). Conditions: primary human foreskin fibroblasts; actives raise or lower the signal. In a few lines: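 M-CSF levels, determined by ELISA, are taken at 24 h after dosing human skin fibroblasts. Responses in either direction are fitted with DMSO serving as the baseline.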

Assay [9] is described as follows: BSK_hDFCGF_SRB: Viability Assessment in the BioMAP Diversity Plus: hDFCGF Assay (AID 2283061).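 Also: cells exposed to compound for 24 h before the read.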 Conditions: primary human foreskin fibroblasts. The procedure, abridged:
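Cells were dosed with test chemical, cultured 24 h, fixed with 10% TCA, then stained with 0.1% SRB and read at 560 nm. The fibroblasts were human foreskin primary cells, and DMSO served as baseline.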

Read-out in assay [10]: TIMP metallopeptidase inhibitor 1 (TIMP1), TIMP1 (gene 7076)
Nature of the assay: BSK_hDFCGF_TIMP1: BioMAP Diversity Plus: hDFCGF Assay for TIMP metallopeptidase inhibitor 1 (TIMP1) Biomarker Activity (AID 2283062). Conditions: primary human foreskin fibroblasts; actives raise or lower the signal. In a few lines: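 Fibroblasts from human foreskin are treated with test chemical and harvested at 24 h. TIMP-1 is quantified by ELISA, and gain or loss of signal is scored against DMSO.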

Read-out in assay [11]: Monokine induced gamma interferon (MIG), CXCL9 (gene 4283)
Put plainly: BSK_hDFCGF_MIG: BioMAP Diversity Plus: hDFCGF Assay for Monokine induced gamma interferon (MIG) Biomarker Activity (AID 2283063). Conditions: primary human foreskin fibroblasts; actives raise or lower the signal. In a few lines: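 MIG signal, determined by ELISA, reflects 24 h chemical exposure of human skin primary fibroblasts. DMSO serves as negative control and baseline.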

Read-out in assay [12]: Matrix Metallopeptidase 1 (MMP1), MMP1 (gene 4312)
Nature of the assay: BSK_hDFCGF_MMP1: BioMAP Diversity Plus: hDFCGF Assay for Matrix Metallopeptidase 1 (MMP1) Biomarker Activity (AID 2283064). Conditions: primary human foreskin fibroblasts; actives raise or lower the signal. The procedure, abridged: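 Primary human foreskin fibroblasts in the hDFCGF system were dosed with test chemical, and MMP1 was measured by ELISA 24 h later. Values come from bidirectional curve fitting against the DMSO baseline.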

Read-out in assay [13]: Vascular cell adhesion molecule 1 (VCAM1), VCAM1 (gene 7412)
Nature of the assay: BSK_hDFCGF_VCAM1: BioMAP Diversity Plus: hDFCGF Assay for Vascular cell adhesion molecule 1 (VCAM1) Biomarker Activity (AID 2283065).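 As to AC50: VCAM-1 protein level quantified by ELISA after 24 h chemical exposure.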 Conditions: primary human foreskin fibroblasts; actives raise or lower the signal. In a few lines: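 Cells are dosed, cultured for 24 h, then VCAM-1 is quantified by ELISA; signal increases and decreases are both fitted relative to DMSO.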

Read-out in assay [14]: Plasminogen activator inhibitor-1 (PAI1), SERPINE1 (gene 5054)
Put plainly: BSK_hDFCGF_PAI1: BioMAP Diversity Plus: hDFCGF Assay for Plasminogen activator inhibitor-1 (PAI1) Biomarker Activity (AID 2283066). Conditions: primary human foreskin fibroblasts; actives raise or lower the signal. In a few lines:
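Human foreskin fibroblast primary cells, 24 h chemical exposure; PAI-1 measured by ELISA. Bidirectional fitting relative to DMSO; parallel cultures stained with SRB for total protein to flag overt cytotoxicity.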

Read-out in assay [15]: Interferon-gamma inducible Protein 10 (IP10), CXCL10 (gene 3627)
Put plainly: BSK_KF3CT_IP10: BioMAP Diversity Plus: KF3CT Assay for Interferon-gamma inducible Protein 10 (IP10) Biomarker Activity (AID 2283068). Conditions: primary human keratinocytes with fibroblasts; actives raise or lower the signal. The procedure, abridged: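 In a primary skin co-culture of keratinocytes and fibroblasts, IP-10 is quantified by ELISA at 24 h after dosing. SRB staining of parallel wells monitors overt toxicity. Curves are fitted both directions against DMSO.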

The nature of assay [16]: BSK_KF3CT_SRB: Viability Assessment in the BioMAP Diversity Plus: KF3CT Assay (AID 2283069).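 Also: total protein by sulforhodamine B staining as a cytotoxicity measure.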 Conditions: primary human keratinocytes with fibroblasts. In a few lines:
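Human primary keratinocyte plus foreskin fibroblast co-culture exposed to chemicals for 24 h. Total protein measured by 0.1% sulforhodamine B staining after 10% TCA fixation, read at 560 nm; bidirectional fitting versus DMSO baseline.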

Read-out in assay [17]: Interleukin-1 alpha (IL1a), IL1A (gene 3552)
Put plainly: BSK_KF3CT_IL1a: BioMAP Diversity Plus: KF3CT Assay for Interleukin-1 alpha (IL1a) Biomarker Activity (AID 2283070). Conditions: primary human keratinocytes with fibroblasts; actives raise or lower the signal. The procedure, abridged:
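Human keratinocyte plus foreskin fibroblast primary co-culture, sampled 24 h after chemical dosing. IL-1a measured by ELISA; responses fitted bidirectionally against DMSO baseline (negative control), so gain or loss of signal both count.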

Read-out in assay [18]: TIMP metallopeptidase inhibitor 2 (TIMP2), TIMP2 (gene 7077)
Put plainly: BSK_KF3CT_TIMP2: BioMAP Diversity Plus: KF3CT Assay for TIMP metallopeptidase inhibitor 2 (TIMP2) Biomarker Activity (AID 2283071). Conditions: primary human keratinocytes with fibroblasts; actives raise or lower the signal. The procedure, abridged:
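Co-culture of human primary keratinocytes and foreskin fibroblasts, measured 24 h after chemical dosing. TIMP-2 quantified by ELISA and fitted in both directions relative to DMSO. Cytotoxicity checked in parallel cultures by SRB total-protein staining.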

Read-out in assay [19]: Transforming growth factor beta 1 (TGFb1), TGFB1 (gene 7040)
Nature of the assay: BSK_KF3CT_TGFb1: BioMAP Diversity Plus: KF3CT Assay for Transforming growth factor beta 1 (TGFb1) Biomarker Activity (AID 2283072). Conditions: primary human keratinocytes with fibroblasts; actives raise or lower the signal. In a few lines:
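Human keratinocyte/foreskin fibroblast co-culture; TGF-b1 measured by ELISA 24 h after dosing, fitted bidirectionally versus DMSO. Cytotoxicity checked in parallel cultures by total protein (SRB staining, 560 nm).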

Read-out in assay [20]: Intercellular Adhesion Molecule 1 (ICAM1), ICAM1 (gene 3383)
Nature of the assay: BSK_KF3CT_ICAM1: BioMAP Diversity Plus: KF3CT Assay for Intercellular Adhesion Molecule 1 (ICAM1) Biomarker Activity (AID 2283067). Conditions: primary human keratinocytes with fibroblasts; actives raise or lower the signal. In a few lines: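 Dose the keratinocyte/fibroblast co-culture, wait 24 h, measure ICAM-1 by ELISA, then fit increases or decreases against DMSO. Cytotoxicity is checked in parallel cultures by SRB total-protein staining.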

Molecules are shown by their SMILES. The source made the active and inactive calls. The calls were made as follows: active = hit-call score of the fitted dose curve at least 0.9, where 1 is the maximum; inactive = score below 0.9.

With `O=[N+]([O-])c1ccc(Nc2ccccc2)cc1`, the result in assay [1], in [2], in assay [3], in [4], in assay [5] and in [6] was inactive. In addition, the outcome in [7], in [8], in [9], in [10], in [11] and in assay [12] was inactive. The outcome in assay [13], in [14], in assay [15], in [16], in assay [17] and in assay [18] was inactive. For the same compound, in assay [19], the outcome was inactive.

With `CCOC(=O)CCN(SN(C)C(=O)Oc1cccc2c1OC(C)(C)C2)C(C)C`, the AC50 (usually the midpoint of the concentration-response curve, whichever way the signal moves) is 37.1 µM (active) in assay [1]; 33.3 µM (active) in assay [2]; 20 µM (active) in assay [3]; 4.31 µM (active) in assay [4]; 15.2 µM (active) in assay [7]; 26 µM (active) in assay [8]. The AC50 is 31 µM (active) in assay [9], 33.5 µM (active) in assay [10], 29.9 µM (active) in assay [11] and 28.7 µM (active) in assay [14]. The outcome in assay [5], in assay [6], in assay [12], in assay [15], in assay [16] and in [17] was inactive. In addition, the result in [18] and in assay [19] was inactive.

On to `OCCN(CCO)CCO`, for which the result in [1], in assay [2], in assay [3], in assay [4], in assay [5] and in assay [6] was inactive. In addition, the outcome in [7], in assay [8], in [10], in assay [11], in assay [12] and in assay [13] was inactive. In addition, the outcome in assay [14], in assay [20], in assay [15], in assay [16], in assay [17] and in assay [18] was inactive. For the same compound, the result in [19] was inactive.

On to `Oc1cccc(-c2ccccc2)c1`, for which the result in assay [1], in assay [2], in assay [5], in assay [6], in [10] and in assay [11] was inactive. Also, the result in assay [12], in [14], in assay [20], in assay [15], in assay [16] and in [19] was inactive. Moreover, the AC50 is 31.7 µM (active) in assay [3]; 30 µM (active) in [4]; 35.3 µM (active) in [7]; 33.7 µM (active) in assay [8]; 31.6 µM (active) in assay [13]; 20 µM (active) in assay [17]. Besides, in assay [18], the AC50 was 35 µM (active).

As to `CC(C)=CC1C(C(=O)OCc2cccc(Oc3ccccc3)c2)C1(C)C` (stereo not drawn), the outcome in assay [1], in [2], in assay [3], in assay [5], in assay [6] and in assay [11] was inactive. For the same compound, the outcome in assay [12], in assay [15], in [16], in assay [17] and in [19] was inactive. Besides, the AC50 is 7.5 µM (active) in assay [4]; 20 µM (active) in assay [7]; 7.43 µM (active) in assay [8]; 12.4 µM (active) in [9]; 12.5 µM (active) in [10]; 12.5 µM (active) in [14]. Also, the AC50 in [18] is 2.81 µM (active).

As for `O=C(O)COc1cc(Cl)c(Cl)cc1Cl`, the result in assay [1], in assay [2], in assay [3], in assay [4], in assay [5] and in [6] was inactive. Besides, the result in assay [7], in assay [8], in assay [9], in assay [10], in assay [11] and in assay [12] was inactive. The result in assay [13], in [14], in assay [20], in assay [15], in assay [16] and in assay [17] was inactive. Also, the result in assay [18] and in [19] was inactive.
